In PubChem BioAssay AID729 (The Scripps Research Institute Molecular Screening Center, 2007) one finds activation data, which are given here for 96 compounds.

The campaign covered roughly 97,000 compounds. About 450 (0.46%) were called active. This is one part of a sample in which actives are shown more often than they occur. Cut-off read from the data, not from the text of the source: active = activation above about 16%; inactive = the rest.

Sphingosine 1-phosphate receptor 2 (Homo sapiens), sequence (O95136 whole entry, looked up): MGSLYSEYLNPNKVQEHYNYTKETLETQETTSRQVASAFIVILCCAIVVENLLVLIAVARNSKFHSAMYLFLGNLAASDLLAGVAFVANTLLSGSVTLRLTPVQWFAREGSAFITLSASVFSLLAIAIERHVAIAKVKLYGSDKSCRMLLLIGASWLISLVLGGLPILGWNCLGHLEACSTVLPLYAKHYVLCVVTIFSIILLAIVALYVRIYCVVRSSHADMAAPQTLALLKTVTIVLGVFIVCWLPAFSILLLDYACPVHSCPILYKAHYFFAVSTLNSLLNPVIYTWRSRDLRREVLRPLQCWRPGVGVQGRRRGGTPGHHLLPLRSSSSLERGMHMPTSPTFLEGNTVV

The experiment concerns the target Sphingosine 1-phosphate receptor 2 (Homo sapiens) (UniProt O95136). Nature of the experiment: activation of human S1P2 receptor – cell-based, primary screen (AID 729).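 Note: 0% = vehicle low control and 100% = maximal reference agonist.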 The settings on record: S1P2-expressing cell line, agonist reporter read-out; at 4.5 µM; hits give high values.
Take `CN(C)CCCn1c(N)c(C#N)c2nc(C#N)c(C#N)nc21`: the activation is 12.8% (inactive). Take `Cc1cc(C(=O)OCC(=O)Nc2ccc(F)c(F)c2)c(C)o1`: the activation was -1.12% (inactive). On to `CC(C)c1nc(N2CCOCC2)c(C#N)c2c1COC(C)(C)C2`, for which the activation is -3.4% (inactive). With `CN(C)c1ccnc2sc3c(=O)n(-c4ccc(Cl)cc4)cnc3c12`, the activation was -3.21% (inactive). `COc1cc(C2C(C(=O)OCCC#N)=C(C)NC3=C2S(=O)(=O)c2ccccc23)cc(OC)c1OC` (stereo unspecified): the activation was 26.2% (active). With `COc1ccc(C2C(C(C)=O)=C(O)C(=O)N2Cc2cccnc2)cc1` (stereo unspecified), the activation is -3.66% (inactive). For the compound `CCOC(=O)c1nnn(-c2nonc2-n2cccc2)c1CN1CCOCC1`, the activation was -2.91% (inactive).

As for `Cn1cnc([N+](=O)[O-])c1Nc1ccccc1O`, the activation was -3.11% (inactive).

For the compound `Cc1ccc(/C=N/NC(=O)C2=NNC(c3ccccc3)(c3ccccc3)C2)c(O)c1`, the activation is 2.35% (inactive).

For the compound `Cc1ccc(-c2nnc(C)c(N3CC(C)OC(C)C3)n2)cc1` (stereo unspecified), the activation is -6.7% (inactive). `COc1ccc2c(c1OC)C(=O)c1ccccc1C2=O`: the activation is -4.98% (inactive). To `CSCCC(NC(=O)COc1ccccc1)C(=O)OCC(=O)c1cc2ccccc2o1` (stereo unspecified) belongs 0.32% (inactive). With `Nc1c(-c2ccc(F)cc2)cnn1C1CCS(=O)(=O)C1` (stereo unspecified), the activation was -4.76% (inactive). To `O=C(O)[C@@H]1CCCN1c1ncnc2sc3c(c12)CCC3` belongs -0.47% (inactive); to `Cc1ccc(S(=O)(=O)/N=C(/Nc2ccccn2)c2ccc(Cl)cc2)cc1`, -4.9% (inactive). As for `NC1=NC(=O)C2(COC(c3ccccc3Cl)OC2)S1` (stereo unspecified), the activation was -5.49% (inactive). As for `CS(=O)(=O)Nc1ccc(C(=O)N2CCCC2)cc1`, the activation is -1.67% (inactive). In the case of `COCCOC(=O)C1=C(C)Nc2nc(C)nn2C1c1ccccc1` (stereo unspecified), the activation was 0.76% (inactive). As to `COC(=O)c1cc2nc(-c3ccccc3)cc(C(F)(F)F)n2n1`, the activation is -1.4% (inactive).

For the compound `COc1ccccc1CCNC(=O)c1cnccn1`, the activation was -1.07% (inactive). For `Cc1nn(CC(=O)Nc2nc3ccccc3s2)c(C)c1[N+](=O)[O-]`, the activation is -7.14% (inactive). The same measure for `O=C(/C=C/c1cccs1)c1cc(Cl)ccc1OC(=O)N1CCOCC1`: -8.27% (inactive). As to `O=C1/C(=C/c2cccs2)CCc2ccccc21`, the activation was -5.98% (inactive). Consider `CC(C)C(=O)Nc1nnc(Sc2ccc(N(C)C)cc2)s1`, for which the activation is -5.86% (inactive). Consider `CCCCNC(=O)C1CCCN(S(=O)(=O)c2ccc(S(=O)(=O)NCC(C)C)cc2)C1` (stereo unspecified), for which the activation was -2.41% (inactive). Take `O=c1[nH]c(-c2cccs2)nc2ccccc12`: the activation was 71.4% (active). Take `C=CCn1c(-c2ccc(Cl)cc2)ccc(C#N)c1=O`: the activation was -1.04% (inactive).

Consider `CC(C)C(=O)Nc1ccc2c(c1)oc1ccccc12`, for which the activation was 0.25% (inactive). As to `CCOC(=O)c1sc(NC(=O)c2ccncc2)nc1C`, the activation is -5.01% (inactive). Turning to `COc1ccc(N(CCC#N)S(=O)(=O)c2ccc(Cl)cc2)cc1`, the activation is -1.5% (inactive). As for `CSCc1cc(N(C)C)nc(SCc2ccc(Cl)cc2Cl)n1`, the activation is -6.28% (inactive). `O=C1CCCc2nn(-c3ccccc3)nc21`: the activation was -3.05% (inactive). To `COc1cc(C(O)c2nc3ccccc3n2C)cc(OC)c1OC` (stereo unspecified) belongs -6.52% (inactive). The same measure for `O=[N+]([O-])c1ccc(Oc2ccc(F)cc2Br)c2ccncc12`: -12.3% (inactive); for `CC(C)n1c(-c2cccs2)nc2ccccc21`: -0.76% (inactive); for `Cc1ccccc1CSCCNC(=O)c1ccc(Cl)c(S(=O)(=O)N2CCOCC2)c1`: -6.39% (inactive).

Turning to `COC(=O)C1=C(C)N(C)C(C)=C(C(=O)OC)C1c1cccc(Br)c1`, the activation is -1.98% (inactive). With `C=C(C)Cn1c(N2CCN(CC)CC2)nc2c1c(=O)[nH]c(=O)n2C`, the activation is -3.08% (inactive).

Turning to `CCOc1ccccc1C1C(C(=O)OC)=CN(C)C=C1C(=O)OC`, the activation is 25.5% (active). For the compound `CCC(C)n1c(-c2cc(OC)c(OC)c(OC)c2)nc2nc3ccccc3nc21` (stereo unspecified), the activation is 16.8% (active). As to `CCn1cc(C(=O)NCc2ccc3c(c2)OCO3)c2cc(OC)c(OC)cc2c1=O`, the activation is 14.1% (inactive). The same measure for `Cc1ccc(-c2nc(C)sc2CC(=O)O)cc1`: -2.07% (inactive); for `Nc1nc(Br)c2ccccc2c1-c1ccc(F)cc1`: 4.89% (inactive). As for `COc1ccccc1C(c1nnnn1C(C)(C)C)N1CCN(Cc2ccccc2)CC1` (stereo unspecified), the activation was -7.69% (inactive).

`Cc1nn(Cc2ccc(C(=O)N3N=C(C(F)F)CC3(O)C(F)F)cc2)c(C)c1[N+](=O)[O-]` (stereo unspecified): the activation was -4.76% (inactive).

With `Cc1nc2ccccc2cc1O`, the activation was -0.52% (inactive). Consider `Fc1ccc(CNc2nc3ccccc3n3nnnc23)cc1`, for which the activation was -7.16% (inactive). For `Cc1nc(Cl)c2oc3ccccc3c2n1`, the activation was 1.01% (inactive). Take `Oc1ccccc1CNc1ncc(Br)cc1Br`: the activation is -9.29% (inactive).

As to `CN1CCN(C(=O)Cn2c(C(F)(F)F)nc3ccccc32)CC1`, the activation was -7.46% (inactive). Regarding `Cc1ccc(-n2c(=O)c(C#N)cc3c(=O)n4ccccc4nc32)cc1C`, the activation was 5.21% (inactive). Take `CN(C)c1ccc(/C=C2\NC(=S)N(Cc3ccccc3)C2=O)cc1`: the activation is -4.43% (inactive). For the compound `COc1ccc(C2C(C(C)=O)=C(O)C(=O)N2c2nccs2)cc1` (stereo unspecified), the activation was -0.54% (inactive). The same measure for `CC(C)C(NS(=O)(=O)c1cccs1)C(=O)Nc1nc(C(C)(C)C)cs1` (stereo unspecified): -5.87% (inactive). For the compound `CCc1c(O)cc2n(c1=O)-c1ccccc1C2(C)C`, the activation is -1.15% (inactive). To `CCCn1c(=NC(C)=O)c(C(=O)OCC)cc2c(=O)n3ccccc3nc21` belongs 14.5% (inactive). In the case of `COc1ccc(-c2nc3ccccc3n2CCC(C)C)cc1OC`, the activation was -4.13% (inactive). As for `Cc1ccc(C(=O)N2CCCC2)c(F)c1F`, the activation is -3.27% (inactive). Consider `Nc1nnc(SCCN2C(=O)c3ccccc3S2(=O)=O)s1`, for which the activation was 17.5% (active).

For `COc1ccc(CSc2nc(N3CCOCC3)c3c(c2C#N)CC(C)(C)OC3)cc1`, the activation is -4.98% (inactive). Regarding `CC12CN3CC(C)(CN(C1)C3c1ccc(Cl)cc1Cl)C2=O` (stereo unspecified), the activation is -3.81% (inactive). With `CCCc1nnc(NC(=O)CN2C(=O)c3ccccc3S2(=O)=O)s1`, the activation was -3.54% (inactive). Regarding `N#CCSc1nc2c(c(=O)n1Cc1ccccc1)C1(CCCC1)Cc1ccccc1-2`, the activation was -7.66% (inactive). Regarding `CCCC1(C(=O)OCC)NC(c2ccc(N(C)C)cc2)C2C(=O)N(c3ccc4c(c3)OCCO4)C(=O)C21` (stereo unspecified), the activation was -0.77% (inactive).

Take `COc1ccc(C(=O)/C=C/Nc2ccccn2)cc1`: the activation is 1.74% (inactive).

Turning to `CC1Cc2ccccc2N1CC(=O)Nc1ccc2c(c1)OC(F)(F)O2` (stereo unspecified), the activation was 2.93% (inactive).

In the case of `Cc1sc(NC(=O)C2C3CCC(O3)C2C(=O)O)c(C(=O)OC(C)C)c1-c1ccc(Cl)cc1` (stereo unspecified), the activation was -9.04% (inactive). For `Cc1ccc(CNC(=O)C2CCCN2C(=O)NCc2ccccc2)cc1` (stereo unspecified), the activation was -8.36% (inactive). To `CN(c1cccc(NC(=O)Nc2ccc(Cl)cc2)c1)S(C)(=O)=O` belongs -3.59% (inactive); to `N#Cc1c(N)n(CCOC(=O)c2ccc(Cl)cc2)c2nc3ccccc3nc12`, 16.5% (active); to `CCOc1ccccc1NC(=O)c1cccnc1`, -2.14% (inactive).

In the case of `CCOC(=O)c1sc(NC(=O)C(CC)Sc2nccn2C)nc1C` (stereo unspecified), the activation was -5.49% (inactive).

Take `Cc1cccc(C)c1NC1=NC(=S)N(c2ccc(N(C)C)cc2)C1(C)C`: the activation is -9.2% (inactive). Consider `COc1cc2c(cc1OC)C(C(=O)NCc1ccco1)C1c3ccccc3CCN1C2=O` (stereo unspecified), for which the activation is -4.83% (inactive). For `CCNC(=O)NC(=O)C(C)OC(=O)c1cc(S(=O)(=O)N2CCCCCC2)ccc1OC` (stereo unspecified), the activation is -4.87% (inactive).

Regarding `CCCNC(=O)c1c(N)n(-c2ccc(S(N)(=O)=O)cc2)c2nc3ccccc3nc12`, the activation is 25.6% (active).

As for `Cc1nc2ccc(C(=O)N3CCN(c4ccccc4)CC3)cc2s1`, the activation was -0.32% (inactive).

Take `O=C(c1cc2c(s1)CCC2)N1CCN(c2ccccc2)CC1`: the activation was -4.17% (inactive). As to `CO/N=C/c1ccc(N2CCN(C(=O)c3cccc(Cl)c3)CC2)c([N+](=O)[O-])c1`, the activation is -3.08% (inactive). To `CCOC(=O)c1nc(Nc2ccc(C(=O)OC)cc2)c2ccccc2n1` belongs -2.78% (inactive); to `Cn1nnnc1SCC(=O)Nc1ccccc1C(=O)NC1CC1`, -4.5% (inactive); to `COc1cccc(N=c2oc3c(C)ncc(CO)c3cc2C(N)=O)c1`, -4.4% (inactive).

`CCOc1c2ccc(C(=O)NCc3ccc4c(c3)OCO4)cc2nn1C`: the activation is -2.43% (inactive).

Take `COC(=O)c1ccccc1Oc1c(F)c(F)nc(N2CCOCC2)c1F`: the activation is -3.44% (inactive). Regarding `CC(CN1CCOCC1)c1ccccc1` (stereo unspecified), the activation was -0.64% (inactive). To `CCn1c(SCC(=O)c2ccc3ccccc3c2)nnc1-c1cccs1` belongs -3.98% (inactive). For the compound `O=C(CN1CCSCC1)N/N=C/c1ccc(F)cc1F`, the activation was -0.59% (inactive). As to `O=C(NCCc1ccccc1)c1ccc(NC2=NC3CS(=O)(=O)CC3S2)cc1` (stereo unspecified), the activation is 0.04% (inactive). As for `CCOc1nc(NCCN2CCOCC2)nc(Nc2ccc(C)cc2)n1`, the activation was -6.53% (inactive). Consider `O=C(Nc1ccn(Cc2ccccc2F)n1)c1ccc(COc2ccc(Cl)cc2Cl)o1`, for which the activation was -5.78% (inactive). In the case of `CN(C)S(=O)(=O)c1ccc(N2CCCC2)c(C(=O)NCc2ccccc2)c1`, the activation was -3.61% (inactive). `CCCCCOC(=O)C1=C(C)Nc2nnnn2C1c1ccc(OC)c(OC)c1OC` (stereo unspecified): the activation was -4.69% (inactive).

As for `CC(=O)C1=C(C)NC(C)=C(C(C)=O)C1c1cn(-c2ccccc2)nc1-c1cccs1`, the activation is -8.95% (inactive). Take `Cc1ccc(N2CCN(C3=NC(=O)/C(=C\c4cccs4)S3)CC2)cc1`: the activation was -8.97% (inactive). The same measure for `O=C(O)c1ccccc1-c1ccccc1C(=O)Nc1cccc2ccccc12`: -6.33% (inactive); for `Cc1nnc(SCCCn2c(N3CCCCC3)nc3c2c(=O)[nH]c(=O)n3C)s1`: -7% (inactive).
